Sm TGR block: S. mansoni TGR enzyme inhibition; Q962Y6; purified TGR, DTNB reduction, TNB absorbance 405 nm; Potency, µM (series often up to 114 µM), without a hit: top-dose activity change, negative = inhibition, most hits filed as inhibitors; 3% of 360,000 active; note: potency is the fitted concentration of half-maximal effect; nearly all actives have a fitted effect of over 60% in size
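TGR 20 nM + NADPH 100 uM (dispensed conc.), cpd preinc 15 min RT; start with NADPH (500 uM addition) then DTNB (15 mM addition). Kinetic TNB absorbance, 405 nm filter. Four-parameter Hill fit across titration.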
TbPYK inhibitor: blocks Trypanosoma brucei pyruvate kinase | Potency, µM (top dose mostly 76.8 µM), for the others: at the highest dose activity, negative = inhibition, actives largely listed as inhibitors | TbPYK enzyme, Kinase-Glo Plus ATP luminescence, 45 min | AID 624173 | Q57TT1 | 0.12% of 410,000 active; note: potency is the fitted concentration of half-maximal effect; nearly all actives have a fitted effect of over 50% in size
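Activity of T. brucei pyruvate kinase was followed by Kinase-Glo Plus luminescence after the enzyme reacted 45 min at room temperature with 130 uM ADP (final) and substrate. Test compounds were added before ADP at multiple concentrations.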
FMDV inh: antivirals against foot and mouth disease virus. FMDV antiviral cell-based qHTS. Potency, µM (series often up to 57.9 µM), without a hit: at the highest dose activity change, negative = inhibition, usual class: inhibitors. 1.2% of 410,000 active; calls by dose curve; tested in HEK293T cells; note: read-out not given here; potency is the fitted concentration of half-maximal effect; nearly all actives have a fitted effect of over 45% in size
FBPA Giardia inh: Giardia lamblia aldolase inhibition; purified Giardia FBPA; Potency, µM (top dose mostly 59.6 µM), for inactives: top-dose activity, negative = inhibition, usual class: inhibitors; 0.71% of 290,000 active; note: potency is the fitted concentration of half-maximal effect; nearly all actives have a fitted effect of over 55% in size
Target sequence (A8B2U2 whole entry, looked up): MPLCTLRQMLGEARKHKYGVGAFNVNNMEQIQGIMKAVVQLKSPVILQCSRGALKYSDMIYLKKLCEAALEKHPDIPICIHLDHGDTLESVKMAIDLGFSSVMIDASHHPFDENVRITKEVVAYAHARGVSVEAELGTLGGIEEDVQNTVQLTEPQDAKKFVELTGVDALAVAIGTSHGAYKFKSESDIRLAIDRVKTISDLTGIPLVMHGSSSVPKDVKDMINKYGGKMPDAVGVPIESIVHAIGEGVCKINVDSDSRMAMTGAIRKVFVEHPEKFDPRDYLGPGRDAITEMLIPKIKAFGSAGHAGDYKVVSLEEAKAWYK
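40 nM FBPA preincubated 10 min at RT with compound (up to 57.5 uM final), then substrate plus GAPDH/TPI/NAD/arsenate coupling and diaphorase/resazurin added. Fluorescence read after 20 min at RT, 525/598 nm.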
RE007 growth inh: less growth of the S. pombe RE007 Vpr strain | S. pombe RE007 Vpr strain, BacTiter-Glo ATP luminescence, 24 h | 0.21% of 360,000 active | AID 651644 | Potency, µM (titrated, usually from 92.2 µM), inactives show at the highest dose activity change, negative = less growth, hits mostly inhibitors; active = well fitted falling curve with a large enough effect; inconclusive = small, poorly fitted or top-dose-only effect; inactive = no such curve, though single readings can be large or run the other way; note: potency is the fitted concentration of half-maximal effect; nearly all actives have a fitted effect of over 50% in size
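Fission yeast RE007 carrying one integrated HIV-1 vpr copy, seeded at OD 0.01 in PMG+AL medium with 23 nL pinned compound. Grown 24 h at 30 degrees; viability read by BacTiter-Glo luminescence after 5 min.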
HCMV inh: human cytomegalovirus inhibition; HFF cells, HCMV-luciferase reporter, 72 h; stronger effect = lower value; activity change, negative = inhibition, % at 57.5 µM; 4.5% of 410,000 active; AID 1259415; in the data active = activity change below about -60%; inconclusive = no clear call, values can overlap the other calls; inactive = above about -39%
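Compounds were evaluated in HFFs infected with an HCMV luciferase reporter virus (MOI 1 PFU/cell). Luciferase in lysates collected 72 h post infection served as the replication measure.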
The depositor's hits bear a star; ? = inconclusive; · = no result given; [ ] = remark or other dose. Shown are actives, neighbours in structure and some others; about 7.7% of the full set was active somewhere. Unless noted, calls come from the whole dose curve; as a rule, active = well fitted curve in the direction sought with a large enough effect; inconclusive = small, poorly fitted or top-dose-only effect, or another doubt; inactive = no such curve, though single readings can be large; an effect the other way counts as inactive or inconclusive. % is set by controls: 0 for no effect and ±100 for the full control effect.

SMILES	Sm TGR block	TbPYK inhibitor	FMDV inh	FBPA Giardia inh	RE007 growth inh	HCMV inh
Cn1c(CCN2CCN(c3ccccn3)CC2)nc2cc(NC(=O)COc3ccc(Cl)cc3)ccc21	-3%	0%	11µM*	10%	19%	-97*
CCC(=O)N1CCN(c2ccc(NC(=O)COc3ccccc3Cl)cc2)CC1	-7%	7%	32µM*	4%	-16%	?
O=C(Cc1ccc(N2CCNC2=O)cc1)N1CCCC(Nc2ccc(F)c(F)c2)C1 (stereo not given)	4%	-1%	-12%	·	0%	-61*
Cc1nc(-c2cccc(NC(=O)COc3ccc(Cl)cc3)c2)cs1	17%	-9%	?	·	-23%	-64*
COc1ccc(-c2[nH][nH]c(=O)c2NC(=O)c2ccccn2)cc1	·	-11%	-1%	·	12%	-6
CCOC(=O)Nc1ccc(S(=O)(=O)NCc2ccccc2)cc1	0%	2%	·	5%	8%	-62*
Cn1cnc(S(=O)(=O)N2CCCCN3[C@H](CO)[C@H](c4ccc(C#CC5CC5)cc4)[C@@H]3C2)c1	·	·	·	·	·	-6
O=C(NCc1ccccc1Cl)c1ccc(S(=O)(=O)N2CCCC2)cc1	-3%	3%	-5%	·	-8%	42
Cc1nc2nc(SCC(=O)NCCCN3CCCCCC3)nn2c(C)c1Cc1ccccc1	0%	0%	-11%	-2%	-19%	-65*
CCCCOC(=O)Nc1nnc(-c2ccccc2OC)s1	0%	-2%	-2%	-2%	-11%	-83*
O=C(OCC(=O)N1CCc2ccccc21)C1=COCCO1	22µM*	-10%	-8%	-8%	2%	-33
CCCC(=O)OCCNc1cc(Sc2nccn2C)c2nonc2c1[N+](=O)[O-]	0.4µM*	24%	35µM*	-11%	-6%	53
Cc1ccc(CN(C(=O)Cn2nnc3ccccc32)C(C(=O)NCc2ccco2)c2cccs2)cc1 (stereo not given)	0%	-7%	20%	-10%	21%	8
CCCC(=O)N1CCN(c2ccc(NC(=O)c3ccc([N+](=O)[O-])o3)cc2)CC1	?	-12%	-20%	-16%	-21%	-96*
CCOc1ccc(Nc2c3c(nc4nncn24)CCC3)cc1	0%	0%	?	·	·	-15
CCCC(=O)Nc1ccc(Cl)c(NC(=O)c2cccc(OC)c2)c1	8.9µM*	-4%	-5%	-2%	-15%	-79*
COc1ccc(NC(=S)N2CCN(S(=O)(=O)c3ccc(OC)cc3)CC2)cc1	-24%	2%	7%	·	18%	-13
Cc1ccc(NC(=O)NCCOCCn2c(=O)oc3ccccc32)cc1C	3%	-7%	-29%	·	·	7
Nc1nc(N)nc(-c2ccc(Cl)c(Cl)c2)n1	1%	-2%	25%	·	5%	-5
O=C(NCC1CC1)C1=COC2=NC(=O)N(Cc3cccc(Cl)c3)CCN12	·	·	·	·	·	-7
COc1cnc(-c2ccccn2)nc1N(C)C	-3%	10%	-10%	?	-8%	-99*
O=C(O)CCN1C(=O)/C(=C/c2ccc(-c3nc4ccccc4s3)o2)SC1=S	-32%	-6%	6%	-3%	6%	50
O=C(CCC(=O)OCC(=O)c1ccc(Cl)cc1)Nc1ccc(Oc2ccccc2)cc1	-8%	1%	18%	·	·	13
Cc1nc(-c2ccc(NC(=O)/C=C\C(=O)O)cc2)cs1	-23%	?	-11%	10%	-8%	-81*
CC12CN(NC(=O)c3ccccc3F)C3(C#N)CC1CCC23C (stereo not given)	8%	2%	3%	14%	1%	-75*
SMILES	Sm TGR block	TbPYK inhibitor	FMDV inh	FBPA Giardia inh	RE007 growth inh	HCMV inh
Cc1ccc2c(=O)c(C(=O)c3ccc(Cl)cc3)cn(CC(=O)Nc3ccc4c(c3)OCCO4)c2n1	2%	-4%	-21%	·	·	-22
CC(NC(c1ccccc1)c1ccccc1)C(=O)N1CCCc2ccccc21 (stereo not given)	-5%	-6%	?	0%	-5%	-25
CC(=O)Nc1ccc(N(C(=O)c2cnccn2)C(C(=O)NC2CCCCC2)c2ccc(F)cc2)cc1 (stereo not given)	7%	5%	12%	0%	-7%	4
C[C@H](NC(=O)c1nc[nH]c1C(=O)NCc1ccc(CNC(=O)OC(C)(C)C)cc1)c1ccccc1	1%	-6%	32µM*	·	6%	-14
N/C(=N\c1nc2ccccc2o1)NC(=O)c1ccc([N+](=O)[O-])cc1	8%	4%	44%	-3%	-15%	?
C[C@@H]1CC=C[C@H]2[C@H]1C(=O)N(Cc1ccccc1)[C@H]2c1ccoc1	20µM*	1%	0%	-2%	-25%	-30
COc1ccc(-n2c(=O)c3sc4ccccc4c3n(CC(=O)Nc3ccccc3F)c2=O)cc1	2%	-8%	-4%	·	·	0
CCC1(C2CCN(Cc3ccc(OC)cc3)CC2)NC(=O)N(CC2COc3ccccc3O2)C1=O (stereo not given)	·	·	-22%	·	·	·
COc1ccc(C2/C=C\CNCC(=O)N2Cc2ccc(F)cc2)cc1 (stereo not given)	40µM*	4%	0%	1%	-27%	28
CCC(C)NC(=S)Nc1ccc(C(=O)OC)cc1 (stereo not given)	9%	1%	19%	0%	12%	-85*
COc1cc2[nH]c(=S)nc(NCCc3ccc(S(N)(=O)=O)cc3)c2cc1OC	14µM*	3%	-12%	-8%	-7%	9
CCC(C)Sc1cc(C)c(C#N)c2nc3ccccc3n12 (stereo not given)	-14%	-2%	-26%	15%	-8%	?
CCC(C)[C@H](NC(=O)[C@@H]1Cc2ccccc2CN1)C(=O)NCc1ccc(C)cc1 (stereo not given in full)	·	5%	-10%	·	-1%	-20
Cc1ccc(S(=O)(=O)N2CCCN(Cc3nc4ccccc4c(=O)[nH]3)CC2)cc1	45µM*	-1%	0%	·	5%	1

From PubChem BioAssay
